Source: PubChem BioAssay (NCI)
The panel holds about 79,000 compounds, 15% with a hit somewhere; the sample as a whole holds those more often. No stated cut-off is given here; in the data, active means growth inhibition above about 70%; inactive means the rest. Where a SMILES comes first, the peptide text is derived from it. [ ]: non-standard residue; d: D form. The star is where a group is joined. ξ: configuration not given here. ξF = NC(Cc1ccccc1)C(=O)O; Cbz = O=C(OCc1ccccc1)*; Aib = CC(C)(N)C(=O)O; NHNH2 = NN*

Assays:
[1] = NCI Yeast Anticancer Drug Screen. Data for the rad50 strain (AID 155);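 further: 0% = growth of vehicle-only cultures of the same strain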; settings: S. cerevisiae rad50 strain growth inhibition; at 50.0 µM; hits give high values
Outline: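 Inhibition values express reduced yeast growth in compound-treated cultures relative to vehicle-treated controls.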

[2] = NCI Yeast Anticancer Drug Screen. Data for the mec2-1 strain (AID 157); settings: S. cerevisiae mec2-1 strain, at 50.0 µM, hits give high values
Outline: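 Readout is yeast growth inhibition, normalised to vehicle-treated controls, in the mec2-1 strain exposed to compound.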

[3] = NCI Yeast Anticancer Drug Screen. Data for the sgs1 mgt1 strain (AID 161);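 further: 0% = growth of cultures given vehicle only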; settings: S. cerevisiae sgs1 mgt1 strain, at 50.0 µM, hits give high values
Outline: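 Yeast cells carrying a defined DNA-repair defect were exposed to test compounds. Growth inhibition was measured relative to vehicle-treated controls.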

[4] = NCI Yeast Anticancer Drug Screen. Data for the cln2 rad14 strain (AID 165);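 further: 0% = growth equal to vehicle treated cultures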; settings: S. cerevisiae cln2 rad14 strain, at 50.0 µM, hits give high values
Outline: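 Relative to vehicle controls, growth inhibition of compound-treated cln2 rad14 yeast was recorded.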

[5] = NCI Yeast Anticancer Drug Screen. Data for the bub3 strain (AID 167); settings: S. cerevisiae bub3 mutant strain, at 50.0 µM, hits give high values
Outline: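 Steps: expose the mutant yeast strain to compound; grow alongside vehicle-treated cultures; measure growth; express inhibition against the vehicle cultures.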

[6] = NCI Yeast Anticancer Drug Screen. Data for the mlh1 rad18 strain (AID 175); settings: S. cerevisiae mlh1 rad18 strain growth inhibition; at 50.0 µM; hits give high values
Outline: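 Test agents were incubated with a yeast strain of defined genotype (DNA damage repair defect). Inhibition of growth was derived by comparison with vehicle-exposed cultures.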

Measured: growth inhibition

CC(C)(C)c1ccc(OCC(=O)O)cc1
inactive: [1] -17.3% | [2] -12% | [3] -7.2% | [4] -17.4% | [5] -8.4% | [6] -6.6%

CCCC12C=C(OC)C(=O)C=C1OC(c1cc(OC)c(OC)c(OC)c1)C2C (configuration not stated)
inactive: [1] -14.8% | [2] -23.4% | [3] -18.8% | [4] -4.45% | [5] -6.8% | [6] -13.4%

CC1OCOC1C1OCOCC1OC(=O)c1ccccc1 (configuration not stated)
inactive: [1] -5.6% | [2] -5.5% | [3] -15.2% | [4] -14.8% | [5] 25.2% | [6] -5%

CN1CCCCC1CCO (configuration not stated)
inactive: [1] -1.4% | [2] 6.7% | [3] -11.2% | [4] 15.9% | [5] 3.25% | [6] 14.1%

CC(=O)CCCS(=O)(=O)c1ccccc1
inactive: [1] -1.5% | [2] 14.9% | [3] 0.9% | [4] -12.7% | [5] -3.8% | [6] 5.2%

COc1cc(CCNC2=CC(=O)c3cccnc3C2=O)ccc1O
inactive: [1] 36.4% | [2] 24.1% | [3] 40.2% | [4] 11.8% | [5] 3.8% | [6] 48.2%

COc1c(C)c(C)c(OC)c(CC(=O)O)c1C
inactive: [1] -3.05% | [2] -0.6% | [3] -3.7% | [4] -34.9% | [5] -17.7% | [6] 4.9%

CC(=O)c1ccc(N=Nc2ccc3nonc3c2N)cc1
inactive: [1] -22.5% | [2] -4.35% | [3] -20.6% | [4] -10.2% | [5] 5.25% | [6] -9.45%

CCCCOC(=O)NC(C)=O
inactive: [1] -14.1% | [2] -18.9% | [3] -15.2% | [4] -11.6% | [5] -1.55% | [6] -16.1%

O=C1c2cc(F)ccc2-c2c(F)cc(F)cc21
inactive: [1] 19.9% | [2] -6.4% | [3] -2.1% | [4] 40.5% | [5] -3.85% | [6] -8.8%

COc1ccc(-n2c(N)c(C#N)c(C#N)c2-c2cccc([N+](=O)[O-])c2)cc1
inactive: [1] 6% | [2] 9.75% | [3] -62.8% | [4] -3.1% | [5] -18.9% | [6] -48.5%

O/N=C1\CC2(N3CCOCC3)CCC1(Cc1ccccc1)CC2
inactive: [1] 36% | [2] 52.6% | [3] 60.2% | [4] 55.6% | [5] 38.8% | [6] 49.4%

COc1ccc2c(=O)cc[nH]c2c1OC
inactive: [1] -13.9% | [2] -16.4% | [3] -8.2% | [4] -23.9% | [5] 9.1% | [6] 4.85%

COc1cc(CC2COC(=O)[C@@H]2Cc2ccc(O)c(OC)c2)ccc1O (some centres not stated)
inactive: [1] -29.7% | [2] -18.9% | [3] -23.4% | [4] 1.25% | [5] 6.55% | [6] 3.1%

ON=C1c2cc(Cl)ccc2-c2ccc(Cl)cc21
inactive: [1] 5.25% | [2] 4.05% | [3] 18.1% | [4] -40.8% | [5] 5.45% | [6] 16.6%

O=S(=O)(O)c1cccc2c1oc1ccccc12
inactive: [1] 8.85% | [2] -37.4% | [3] -3.75% | [4] 19% | [5] -10.1% | [6] -19%

CC(C)(NC(=O)OCc1ccccc1)C(=O)NC(Cc1ccccc1)C(=O)NN (configuration not stated) (Cbz-[Aib]-[ξF]-NHNH2)
inactive: [1] 0.55% | [2] 7.35% | [3] 7% | [4] 20.9% | [5] 15.4% | [6] -20.1%

CCOC(=O)c1nc2c(n(O)c1=N)CCC/C2=N\O
inactive: [1] 4.1% | [2] -1.6% | [3] -8.8% | [4] 14.2% | [5] 3.8% | [6] 5.45%

O=C(O)CC1CCCc2ccccc2C1=O (configuration not stated)
inactive: [1] 34.3% | [2] 46.3% | [3] 18.1% | [4] 25.9% | [5] 48.5% | [6] 17.9%

COC(=O)C(C(=O)C(=O)Nc1cccc(OC)c1)c1cnc2ccccc2n1 (configuration not stated)
inactive: [1] -16.4% | [2] -8.85% | [3] -9.45% | [4] 21.2% | [5] 6.9% | [6] -10.5%

CCCNC(=O)c1ccc(Cl)cc1Cl
inactive: [1] 29.8% | [2] 7.85% | [3] 18.4% | [4] -12.2% | [5] -12.5% | [6] 27.1%

Cc1ccc(C2OC(N)=C(O)C2=O)cc1 (configuration not stated)
inactive: [1] -43% | [2] 10.2% | [3] -4% | [4] -26.4% | [5] 1.85% | [6] 9.5%

CC(=O)C1(c2ccccc2)C(C)(C)C(C)(C)C(=O)C(C)(C)C1(C)C
inactive: [1] 19.4% | [2] 7.55% | [3] 15.4% | [4] 16.9% | [5] 12.9% | [6] 21.6%

CC1CN=C(c2ccccc2)C(c2ccccc2)=N1 (configuration not stated)
inactive: [1] -24.2% | [2] 1.3% | [3] -6.4% | [4] -6.15% | [5] -12.5% | [6] -22.3%

NC(=O)c1ccccc1OCC(=O)O
inactive: [1] 6.65% | [2] -1.2% | [3] 4.2% | [4] 15.8% | [5] -6.45% | [6] 19.1%

C=C(C)C12CC3CC/C(=N/O)C(C1)C3(N1CCOCC1)C/C2=N/O (configuration not stated)
inactive: [1] -21.6% | [2] -18.9% | [3] -16.2% | [4] -12.3% | [5] -7.15% | [6] -25.9%

COn1nnc2c([N+](=O)[O-])cccc21
inactive: [1] 18.8% | [2] -6% | [3] -3.15% | [4] -22.9% | [5] -16.4% | [6] 5%

Cc1noc(/N=C/c2ccccc2)c1C
inactive: [1] -6.8% | [2] -5.45% | [3] -5.3% | [4] -28.1% | [5] 4.4% | [6] -2.5%

COc1cc2c(c3c1c(=O)c1ccccc1n3C)C=CC(C)(C)O2
inactive: [1] 10.9% | [2] -13.9% | [3] 22.7% | [4] 11.2% | [5] 4.75% | [6] 9.9%

CCCCCCC(=O)N1CC(C)OC(C)C1 (configuration not stated)
inactive: [1] 0.6% | [2] -6.4% | [3] 2.4% | [4] 0.1% | [5] -14.7% | [6] 4.8%

CC(C(=O)c1ccccc1)C(O)(C(F)(F)F)C(F)(F)F (configuration not stated)
inactive: [1] -5.15% | [2] 2.6% | [3] 4.25% | [4] -24.4% | [5] -0.85% | [6] -9.05%

CCCCCCCCCC(C(=O)OCC)(C(=O)OCC)C1CCCC1
inactive: [1] -26.9% | [2] -4.6% | [3] -12.1% | [4] 5.75% | [5] -7.8% | [6] -30.1%

O=C(O)CC(C(=O)O)=C1CCCCC1
inactive: [1] 11.8% | [2] 13.4% | [3] 0.5% | [4] 8.15% | [5] 8.75% | [6] -0.3%

NC(=O)N/N=C(/CC1C(=O)Oc2ccccc21)c1ccccc1O (configuration not stated)
inactive: [1] -8.35% | [2] -4.7% | [3] -9.7% | [4] -14.3% | [5] -24.9% | [6] 14%

COC(=O)c1ccc2c(c1)CC1(C2)Cc2cc3c(cc2C1=O)CCC3 (configuration not stated)
inactive: [1] -3.35% | [2] -37.8% | [3] -0.5% | [4] -3.15% | [5] 14.3% | [6] -5.3%

CCOC(=O)Nc1cccc(F)c1
inactive: [1] -10.9% | [2] 14.7% | [3] 22.9% | [4] -44.6% | [5] -21.1% | [6] -0.5%

Cc1cc(SCC(=O)c2ccccc2)nc2ccccc12
inactive: [1] -6.75% | [2] -24.1% | [3] -8.85% | [4] -2.25% | [5] -53.1% | [6] -2.7%

Cc1c(Cl)ccc([N+](=O)[O-])c1Cl
inactive: [1] 10.7% | [2] -6.85% | [3] -3.35% | [4] 18.3% | [5] 14.8% | [6] 29.4%

CCOC(=O)C(CCCOC1CCCCO1)(C(=O)OCC)c1ccccc1 (configuration not stated)
inactive: [1] 21.4% | [2] -0.1% | [3] -15.2% | [4] 14.4% | [5] 8.8% | [6] -5%

COc1ccc(COC(=O)Nc2ccc([N+](=O)[O-])cc2)cc1
inactive: [1] -38.2% | [2] -3.6% | [3] -28.1% | [4] -5.3% | [5] -18.5% | [6] -12.2%

CN1C(=O)CC2(C)c3cc(O)ccc3N(C)C12 (configuration not stated)
inactive: [1] 53.6% | [2] 30.1% | [3] 54.5% | [4] 64.3% | [5] 32.6% | [6] -81.7%

COC(=O)N/N=C(\C(=O)Nc1cccc([N+](=O)[O-])c1)c1nc2ccc([N+](=O)[O-])cc2[nH]c1=O
inactive: [1] 8.65% | [2] -7.75% | [3] 25% | [4] 14.8% | [5] -17.1% | [6] -1.25%
